Among the data in PubChem BioAssay are composite z-score and z-score values, retold here.

A short description of assay [1]: compounds binding Alexa647 anti-His antibody – biochemical, small-molecule microarray, 635 nm fluorescence, artefact control for SMM control protein annotation, primary screen (AID 1128).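 Note: score merges feature fluorescence with signal-to-noise for each printed compound spot.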 The settings on record: higher = more signal.
For assay [2], the system named is Human papillomavirus type 1a E7 protein (residues 1-88). As to the kind of experiment: HPV1a E7 small-molecule binders, primary screen, biochemical, small-molecule microarray, residues 1-88, 635 nm (AID 1129). The settings on record: small-molecule microarray binding, fluorescence 635 nm; higher = more signal.
The target of assay [3] is Focal adhesion kinase 1 (Homo sapiens) (UniProt Q05397). As to the kind of experiment: PTK2 protein binding on printed compound slides – biochemical, small-molecule microarray, 635/667 nm fluorescence, BSA, DTT, primary screen (AID 1130).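 Note: composite of spot emission at 667 nm and signal to noise over triplicate slides.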 The settings on record: 635 nm fluorescence, higher = more signal.
Chain of Focal adhesion kinase 1 (Homo sapiens) (Q05397 whole entry, looked up): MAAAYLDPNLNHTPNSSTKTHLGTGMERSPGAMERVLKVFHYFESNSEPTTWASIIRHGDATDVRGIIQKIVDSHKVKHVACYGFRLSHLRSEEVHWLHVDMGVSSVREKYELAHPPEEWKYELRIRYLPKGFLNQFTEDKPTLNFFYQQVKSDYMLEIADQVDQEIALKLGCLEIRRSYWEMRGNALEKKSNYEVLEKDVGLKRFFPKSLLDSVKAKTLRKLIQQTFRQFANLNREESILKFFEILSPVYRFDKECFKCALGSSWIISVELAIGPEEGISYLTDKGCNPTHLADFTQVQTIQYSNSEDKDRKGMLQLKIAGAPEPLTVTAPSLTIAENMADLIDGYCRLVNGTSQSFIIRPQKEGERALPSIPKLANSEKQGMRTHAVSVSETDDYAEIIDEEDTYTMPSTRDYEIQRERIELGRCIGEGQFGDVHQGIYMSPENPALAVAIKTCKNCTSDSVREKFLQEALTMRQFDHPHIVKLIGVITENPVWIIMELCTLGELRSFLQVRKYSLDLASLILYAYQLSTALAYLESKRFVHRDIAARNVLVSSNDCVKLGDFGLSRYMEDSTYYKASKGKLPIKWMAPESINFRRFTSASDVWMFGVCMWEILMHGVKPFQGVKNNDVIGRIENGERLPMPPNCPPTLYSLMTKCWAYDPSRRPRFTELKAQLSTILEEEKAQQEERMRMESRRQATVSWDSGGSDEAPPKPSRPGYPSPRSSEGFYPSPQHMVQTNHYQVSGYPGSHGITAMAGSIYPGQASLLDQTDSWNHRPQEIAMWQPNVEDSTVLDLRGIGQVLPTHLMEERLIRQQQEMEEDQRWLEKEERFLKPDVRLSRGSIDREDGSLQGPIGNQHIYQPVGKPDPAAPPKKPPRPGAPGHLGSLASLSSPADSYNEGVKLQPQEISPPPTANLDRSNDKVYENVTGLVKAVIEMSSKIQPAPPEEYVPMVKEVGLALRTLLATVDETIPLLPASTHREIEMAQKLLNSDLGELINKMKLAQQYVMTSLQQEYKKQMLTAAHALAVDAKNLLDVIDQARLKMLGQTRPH
The test system of assay [4] is Fibrinogen (Alexa647-labelled). As to the kind of experiment: Alexa647-fibrinogen binding to printed small molecules – biochemical, small-molecule microarray, 635/667 nm fluorescence, artefact control for SMM control-protein annotation, profiling panel (AID 1131).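 Note: z-score merges 667 nm fluorescence with per-spot signal-to-noise over triplicate slides.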 The settings on record: fibrinogen-A647 binding fluorescence, higher = more signal.
In assay [5] the target is Follistatin (Homo sapiens) (UniProt P19883). Description: FST protein binding to printed compounds – biochemical, small-molecule microarray, 635/667 nm fluorescence, primary screen (AID 1132). The settings on record: 635 nm fluorescence, higher = more signal.
Chain of Follistatin (Homo sapiens) (P19883 whole entry, looked up): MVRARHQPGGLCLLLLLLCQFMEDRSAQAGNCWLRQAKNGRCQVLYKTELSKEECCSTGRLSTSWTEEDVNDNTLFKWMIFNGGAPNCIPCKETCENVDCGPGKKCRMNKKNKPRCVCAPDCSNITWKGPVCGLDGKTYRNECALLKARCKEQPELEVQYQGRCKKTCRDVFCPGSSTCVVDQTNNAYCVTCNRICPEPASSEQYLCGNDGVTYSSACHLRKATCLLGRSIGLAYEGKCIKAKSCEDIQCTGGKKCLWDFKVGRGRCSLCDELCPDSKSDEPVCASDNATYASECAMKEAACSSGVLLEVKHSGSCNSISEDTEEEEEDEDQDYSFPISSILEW
The target of assay [6] is Fibroblast growth factor 2 (Homo sapiens) (UniProt P09038). Description: basic fibroblast growth factor binding to printed compounds – biochemical, small-molecule microarray, 635/667 nm fluorescence, primary screen (AID 1133). The conditions noted are these: FGF2, fluorescence 635/667, higher = more signal.
Chain of Fibroblast growth factor 2 (Homo sapiens) (P09038 whole entry, looked up): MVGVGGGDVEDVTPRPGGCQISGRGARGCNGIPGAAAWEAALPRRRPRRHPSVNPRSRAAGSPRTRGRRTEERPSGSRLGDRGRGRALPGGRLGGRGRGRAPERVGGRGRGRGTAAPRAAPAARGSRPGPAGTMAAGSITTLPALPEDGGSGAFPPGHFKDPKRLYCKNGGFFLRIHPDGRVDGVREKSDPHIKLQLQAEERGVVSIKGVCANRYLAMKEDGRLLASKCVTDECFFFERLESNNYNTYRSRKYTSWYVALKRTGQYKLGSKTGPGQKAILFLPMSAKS
Assay [7] is described as follows: JC-1 mitochondrial potential readout, lung cancer cells – cell-based, A549, JC-1 fluorescence, basal, 24 h, 100 nL, profiling panel (AID 1138).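 Note: A549 lung adenocarcinoma cells under basal conditions with no added stimulus; test concentration not given here.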 The settings on record: higher = more signal.
Assay [8] deals with Lefty1. Description: Lefty1 protein binding to printed compounds – biochemical, small-molecule microarray, 635/667 nm fluorescence, primary screen (AID 1139). The settings on record: fluorescence 635/667, higher = more signal.
The test system of assay [9] is wheat germ agglutinin (Triticum aestivum), Alexa647-labelled. As to the kind of experiment: Alexa647-WGA lectin binding to printed small molecules – biochemical, small-molecule microarray, 635/667 nm fluorescence, artefact control for SMM control-protein annotation, profiling panel (AID 1140).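 Note: score merges 667 nm feature emission with signal to noise over triplicate slides.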 The conditions noted are these: WGA-A647 binding, 635 nm fluorescence, higher = more signal.

Assay [10] addresses Luciferin 4-monooxygenase (Photinus pyralis) (UniProt P08659). Description: inhibition of purified Photinus pyralis luciferase – biochemical, luminescence, purified enzyme, 2006 set, primary screen (AID 1141).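 Note: cell-free assay with purified firefly luciferase at 100 ng per well in PBS; test concentration not given here.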 The settings on record: purified firefly luciferase, SteadyGlo luminescence, 30 min; higher = more signal, called active from +8 up or from −8 down.
Assay [11] has as its system Wnt5a (protein binding on small-molecule microarray). Description: small molecules binding Wnt5a protein – biophysical, small-molecule microarray, 635/667 nm fluorescence, primary screen (AID 1142).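 Note: fluorescence read at 667 nm with signal to noise per printed feature.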 The conditions noted are these: 635 nm fluorescence, higher = more signal.
The nature of assay [12]: ATP-based viability of Huh7 replicon cells – cell-based, CellTiter-Glo luminescence, basal, 48 h, cytotoxicity control for HCV replication inhibitor project, primary screen (AID 1143).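 Note: Huh7 hepatoma cells carrying a hepatitis C replication reporter with no stimulus; test concentration not given here.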 The conditions noted are these: higher = more signal, called active from +8 up or from −8 down. (In general: A replicon is a self-replicating genome or part of one, used to study replication in cells.)

Assay [13] in a line: Pseudomonas biofilm growth suppression – PAO1 strain, BacTiter-Glo luminescence, LB-PBS, primary screen (AID 1144). The settings on record: P. aeruginosa PAO1 biofilm, 12 h, higher = more signal.
The nature of assay [14]: basal CRE-LacZ reporter activity in PC12 – cell-based, unstimulated, primary screen (AID 1145). The settings on record: no forskolin, luminescence, 4.5 h, higher = more signal, called active from +8 up or from −8 down.
A short description of assay [15]: forskolin-driven CRE-LacZ activity in PC12 – cell-based, CRE-LacZ reporter, forskolin-stimulated, primary screen (AID 1146).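 Note: PC12 cells with 6xCRE LacZ reporter stimulated by forskolin 10 µM; beta-galactosidase reporter signal reflecting CREB driven transcription.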 The settings on record: luminescence, 4.5 h, higher = more signal, called active from +8 up or from −8 down.
The target of assay [16] is Streptavidin (Streptomyces avidinii) (UniProt P22629). As to the kind of experiment: compounds binding control protein streptavidin – biophysical, small-molecule microarray, 635/667 nm fluorescence, artefact control for SMM compound annotation, primary screen (AID 1147).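 Note: signal reflects streptavidin binding to arrayed compounds as a control protein.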 The settings on record: higher = more signal.
Chain of Streptavidin (Streptomyces avidinii) (P22629 whole entry, looked up): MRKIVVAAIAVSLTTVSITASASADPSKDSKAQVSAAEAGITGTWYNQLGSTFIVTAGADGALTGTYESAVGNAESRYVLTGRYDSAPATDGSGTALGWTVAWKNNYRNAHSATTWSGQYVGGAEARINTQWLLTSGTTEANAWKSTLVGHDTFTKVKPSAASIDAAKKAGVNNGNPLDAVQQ
Assay [17] is described as follows: probe aInhba binding on compound microarray – biochemical, small-molecule microarray, 635/667 nm fluorescence, primary screen (AID 1148).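 Note: score merges 667nm spot fluorescence with signal-to-noise for antibody binding to printed compounds.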 The conditions noted are these: higher = more signal.
The target in assay [18] is Torsin-1A (Homo sapiens) (UniProt O14656). As to the kind of experiment: TOR1A wild-type binding on microarray – cell lysate, small-molecule microarray, lysate, 635/667 nm, primary screen (AID 1149). The settings on record: COS7 hTOR1A-WT lysate, 635 nm fluorescence, higher = more signal.
Chain of Torsin-1A (Homo sapiens) (O14656 whole entry, looked up): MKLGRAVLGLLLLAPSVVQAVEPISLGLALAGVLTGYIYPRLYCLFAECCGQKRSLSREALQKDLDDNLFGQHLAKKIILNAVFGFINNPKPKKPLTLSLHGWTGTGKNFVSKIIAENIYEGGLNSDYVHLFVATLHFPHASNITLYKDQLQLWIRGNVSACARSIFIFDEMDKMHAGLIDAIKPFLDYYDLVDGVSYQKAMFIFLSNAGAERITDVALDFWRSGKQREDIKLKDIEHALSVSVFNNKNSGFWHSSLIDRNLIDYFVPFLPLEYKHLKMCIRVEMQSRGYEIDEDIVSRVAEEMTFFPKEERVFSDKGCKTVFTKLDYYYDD
Assay [19] shares this target. Description: torsin A mutant lysate binding on microarrays – cell lysate, small-molecule microarray, COS7 lysate, 635/667 nm fluorescence, primary screen (AID 1150).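 Note: score pools 667 nm emission and signal to noise measuring lysate protein binding.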 The conditions noted are these: COS7 hTOR1A mutant lysate, 635 nm fluorescence, higher = more signal.
In assay [20] the test system is Sonic hedgehog protein (Shh). As to the kind of experiment: Sonic hedgehog microarray binding compounds – biochemical, small-molecule microarray, 635/667 nm fluorescence, primary screen (AID 1151).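 Note: Shh protein binding to compounds spotted on small-molecule microarray slides; score combines spot fluorescence intensity with signal-to-noise across triplicate slides.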 The settings on record: 635 nm fluorescence, higher = more signal.

Structures are written as SMILES. Calls of active or inactive are those of the source. Unless noted, the rule behind the calls is not given here.

Chain of Luciferin 4-monooxygenase (Photinus pyralis) (P08659 whole entry, looked up): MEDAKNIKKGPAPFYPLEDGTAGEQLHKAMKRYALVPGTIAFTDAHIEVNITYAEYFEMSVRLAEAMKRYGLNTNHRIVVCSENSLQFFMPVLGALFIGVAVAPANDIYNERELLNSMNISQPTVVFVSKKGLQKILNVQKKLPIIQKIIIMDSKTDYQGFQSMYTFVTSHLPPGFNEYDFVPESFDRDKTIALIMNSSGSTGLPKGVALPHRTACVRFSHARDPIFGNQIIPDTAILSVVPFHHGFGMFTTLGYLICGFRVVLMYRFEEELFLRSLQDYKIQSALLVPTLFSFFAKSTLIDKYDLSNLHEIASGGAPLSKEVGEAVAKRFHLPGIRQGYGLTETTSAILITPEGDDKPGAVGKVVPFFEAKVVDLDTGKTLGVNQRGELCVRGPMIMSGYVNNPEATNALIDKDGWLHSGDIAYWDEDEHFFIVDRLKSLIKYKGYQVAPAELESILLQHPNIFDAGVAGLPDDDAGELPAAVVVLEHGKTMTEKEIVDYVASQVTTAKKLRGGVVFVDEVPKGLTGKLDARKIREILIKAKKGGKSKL

As to `[N-]=[N+]=NCc1ccccc1C[C@]1(C(=O)O)N=C(c2ccc(OCCCO)cc2)O[C@H]1c1ccccc1N=[N+]=[N-]`, the composite z-score came out at 0.906 in [1]; 1.19 in assay [2]; 0.532 in assay [3]; 0.985 in assay [4]; 1.1 in [5]; 0.582 in assay [6]. Also, the composite z-score is 0.354 in assay [8]; 1.2 in assay [9]; 0.92 in assay [11]; 0.954 in [16]; 0.199 in [17]; 2.01 in [18]. Besides, the composite z-score in assay [19] came to 1.39; in [20] it was 0.237. Also, the z-score in assay [7] is -1.17; in [10], -13.8 (active); in assay [12], -2.37 (inactive); in assay [13] it was -2.08 (inactive); in assay [14], 0.218 (inactive); in [15], 0.987 (inactive).
Consider `[N-]=[N+]=Nc1ccccc1C[C@]1(C(=O)NCC(O)CO)N=C(c2ccc(OCCCO)cc2)O[C@H]1c1ccccc1N=[N+]=[N-]` (stereo not given in full), for which the composite z-score in assay [1] was 1.58; in assay [2], -0.212; in assay [3] it was 0.0567; in assay [4], 0.578; in [5] it was -0.332; in assay [6] it was -0.83. In addition, the composite z-score in assay [8] was -0.435; in [9], 0.543; in [11], 0.246; in assay [16] it was 0.0136; in assay [17], 0.192; in assay [18], -0.0376. The composite z-score in assay [19] was 0.585; in assay [20], -0.524. In addition, the z-score in assay [7] was 0.0494; in assay [10], -3.26 (inactive); in assay [12], -3.86 (inactive); in assay [13], -0.0958 (inactive); in [14], 1.05 (inactive); in assay [15], -1.49 (inactive).
With `O=C1OCCC/C=C\[C@H]2OC34C=CCN(Cn5nnc6ccccc65)C(=O)[C@H]3N(CCCCCCO)C(=O)[C@@H]4C12` (stereo not given in full), the composite z-score in [1] is 0.919; in assay [2], -0.776; in assay [3], 0.326; in [4] it was -2.01; in assay [5], -0.686; in [6] it was -1.58. Moreover, the composite z-score in [8] was -0.394; in assay [9], 0.727; in [11] it was -0.35; in [16], -1.08; in assay [17], -0.214; in assay [18] it was 1.27. Moreover, the values for the composite z-score in assay [19] and in assay [20] were 1.43 and 0.326, respectively. The z-score in assay [7] was 1.05; in assay [10] it was -0.254 (inactive); in [12], -0.599 (inactive); in [13], -2.19 (inactive); in [14], -1.17 (inactive); in assay [15], -0.729 (inactive).
In the case of `C=C(CCCC)C(=O)CC[C@@H](OC(=O)c1cccnc1)c1ccc(CO)o1`, the composite z-score in assay [1] is 1.18; in assay [2], 1; in [3], -0.338; in assay [4] it was 0.947; in assay [5] it was 1.25; in assay [6], 1.47. Also, the composite z-score in [8] is 1.36; in assay [9] it was 0.828; in [11], 0.314; in assay [16], 1.05; in [17] it was -0.0774; in [18], 0.984. The composite z-score was 1.74 in assay [19] and 2.04 in [20]. Moreover, the z-score is -0.627 in assay [7]; -2.32 (inactive) in assay [10]; -0.0785 (inactive) in [12]; -0.0897 (inactive) in assay [13]; 2.41 (inactive) in [14]; 0.783 (inactive) in assay [15].
On to `C=CCOC(=O)[C@H]1[C@@H]2C(=O)O[C@@H](c3ccccc3)[C@@H](c3ccccc3)N2[C@@H](c2ccc(OCCOC(=O)[C@H]3C[C@H]4C(=O)N5CCC[C@H]5C(=O)N4[C@H]3c3ccc(O)cc3)cc2)[C@]12C(=O)Nc1ccc(I)cc12`, for which the composite z-score is 2.88 in assay [1]; 1.23 in assay [2]; -0.0378 in [3]; 0.396 in assay [4]; 1.47 in assay [5]; 1.6 in [6]. Further, the composite z-score in [8] turned out to be 1.54; in assay [9], 1.66; in assay [11], 1.61; in assay [16], 1.93; in assay [17], 1.3; in [18] it was 2.59. For the same compound, the composite z-score in assay [19] came out at 2.65; in assay [20], 2.04. Also, the z-score in assay [7] is -0.87; in assay [10], 0.269 (inactive); in [12] it was -2.04 (inactive); in [13], 1.03 (inactive); in [14], 0.0043 (inactive); in assay [15], 0.803 (inactive).
